Laboratory results: ChEMBL document CHEMBL3988442, “University of Dundee, Small-Polar-MMV Screening Library” (2021)
Screen size: about 48,000 compounds; about 13,000 (27%) showed an effect of 50% or more. This is one part of the list.

Test system: Wolbachia pipientis
Assay: Anti-Wolbachia Cell-Based Screen
Format: functional
Design: scale not given: in the data most compounds retested in dose-response had high values
Conditions: 5 µM

Row | Structure (SMILES) | Percent Effect [%]
1 | COc1ccc(-c2ccc(C3CNCCO3)nc2)cc1.Cl (stereo unspecified) | 122.1
2 | CN(CC1CCN(CCO)CC1)CC(O)c1ccc(F)cc1 (stereo unspecified) | 8.04
3 | O=C(Nc1nnc(C2CC2)s1)NC1CCN(Cc2ccccc2)C1 (stereo unspecified) | -1.377
4 | OC(CNC1CCSCC1)c1cccc(OCc2ccccc2)c1 (stereo unspecified) | 91.01
5 | CCOc1ccc(N(CCC#N)C(=O)c2ccc(SC)nc2)cc1 | -11.41
6 | Cc1cccc2cc(C(=O)N3CCSCC3)n(C)c12 | -17.56
7 | N#Cc1ccc(CN2CCCC(Cn3cncn3)C2)c(F)c1 (stereo unspecified) | 10.83
8 | CN(C)c1nccc(C2CCCCN2Cc2cnn3cccnc23)n1 (stereo unspecified) | 74.52
9 | CCCc1nn(C2CCN(C3CC3)C2=O)c(=O)o1 (stereo unspecified) | -0.5192
10 | CS(=O)(=O)c1cccc(C(=O)NCC2Cc3ccccc3O2)c1 (stereo unspecified) | -50.83
11 | Cc1ccc(CN2CCC(O)(Cn3ccc4ncccc43)CC2)o1.Cl | 100
12 | Cc1cnn(CC2CN(CCS(C)(=O)=O)CCO2)c1 (stereo unspecified) | -18.36
13 | CS(=O)(=O)N[C@@H]1CN(C(=O)c2cc3ccccc3s2)C[C@H]1O | 153.3
14 | CC(C)c1ncc2c(n1)CN(Cc1cccc(OCC(N)=O)c1)CC2 | -10.24
15 | COc1ccccc1OCC(=O)NS(=O)(=O)c1ccc(F)cc1F | -4.254
16 | Cc1ccc2c(c1)SCC(=O)N2CC(=O)N1CCCC1c1cc(C)on1 (stereo unspecified) | -2.59
17 | CS(=O)(=O)NCc1ccc(NC(=O)CC2=CCCCC2)cc1 | 0.7476
18 | Cn1cc(C2(C)CN(c3ncccc3C#N)CCO2)cn1 (stereo unspecified) | -13.05
19 | Cc1nccn1CCN(C)C(=O)c1cn(-c2ccccc2)nn1 | 107.7
20 | Cc1cc(C)c(CNC(=O)N2CCC(N3CCNC3=O)CC2)c(=O)[nH]1 | -7.993
21 | CNC(=O)NC(=O)CN1CCN(CC(F)(F)F)CC1(C)C | -1.445
22 | Cc1cnc(N2CCc3c(CNc4ccnc(C)n4)cncc3C2)nc1.Cl | 94.65

Row | Structure (SMILES) | Percent Effect [%]
23 | Cc1occc1CN(C)C(=O)Nc1ccc(=O)n(C)c1 | 5.737
24 | O=C1[C@@H]2CCN(CC3CCOCC3)C[C@@H]2OCCN1c1ccccc1 | -22.15
25 | CN(C)CCNC(=O)c1nc2c(s1)CCCN2C(=O)C1CC1.O=C(O)C(F)(F)F | 97.24
26 | O=C(O)C(F)(F)F.O=C1COC2(CCN(CC3CC3)CC2)CN1c1ccccc1 | -2.17
27 | Cc1cc(C)c(OCC(=O)NS(=O)(=O)c2c(C)noc2C)c(C)c1 | 0.8796
28 | Cc1ccccc1N1CCN(C(=O)c2ccc[nH]2)C(C)C1 (stereo unspecified) | -11.11
29 | COc1ccc(C(C)N2CCC(C(=O)N(C)C)CC2)cc1Cl (stereo unspecified) | 13.21
30 | O=C1NCCCC12CCN(S(=O)(=O)N1CCOCC1)C2 (stereo unspecified) | -15.95
31 | Cc1ccc(-c2cc(N)c(=O)n(C(C)C(=O)NC(C)C)n2)o1 (stereo unspecified) | 115.3
32 | CCCS(=O)(=O)N1Cc2nccn2CC(Cn2cncn2)C1 (stereo unspecified) | 104.9
33 | O=C(c1nc2c(s1)CCCN2C(=O)C1CC1)N1CCOCC1 | 0.08995
34 | O=C(c1ccc[nH]1)N1CCCn2c(CN3CCCCC3)nnc2C1 | 104.7
35 | Cc1cccnc1NCCNC(=O)C1CCN(Cc2ccco2)CC1 | -35.11
36 | Cc1ccc(NC(=O)CCc2ccco2)cc1N1CCOC1=O | -14.01
37 | O=C(CC1OCCc2ccccc21)NCC1(O)CCCCC1 (stereo unspecified) | -10.96
38 | COCCN1CCCC2(CCN(Cc3noc(C4CCCC4)n3)C2)C1=O (stereo unspecified) | 5.891
39 | COCCN1CCC(c2nc3ccc(N4CCCC4)cn3n2)CC1.O=C(O)C(F)(F)F | -8.298
40 | O=C(c1coc2ccccc12)N1CCS(=O)(=O)CC1 | 0.973
41 | CC(C)CCN1CC2(CCCN(C(=O)c3cscn3)C2)CCC1=O (stereo unspecified) | -17.51
42 | Cc1cc(C(=O)N2CCCC3(COCCN(c4ncccn4)C3)C2)[nH]n1.O=C(O)C(F)(F)F.O=C(O)C(F)(F)F (stereo unspecified) | -11.88
43 | CCc1nc(C)cc(N2CCN(C(=O)[C@@H]3C[C@@H]4C=C[C@H]3C4)CC2)n1 | 84.46
44 | CCC1CCCN(Cc2nc3ccccc3c(=O)[nH]2)C1 (stereo unspecified) | -14.75

Row | Structure (SMILES) | Percent Effect [%]
45 | CO[C@@H]1CCN(Cc2nccs2)C[C@@H]1Cc1ccccc1.O=C(O)C(F)(F)F | -16.15
46 | COCc1cnc2n1CCN(S(=O)(=O)N(C)C)C2C (stereo unspecified) | 6.284
47 | COc1ccc(-c2c[nH]c(C3CC(=O)N(CC(C)C)C3)n2)cc1 (stereo unspecified) | -5.236
48 | COc1ccc(-c2cc(CN)nc3ccnn23)cc1.Cl | 124.4
49 | C[C@@H](NC(=O)c1cnccn1)c1c(-c2ccc(F)cc2)noc1C(=O)O | 0.3029
50 | CC(C)(C)CC(=O)N[C@@H]1CO[C@H](CNC(=O)c2ccncc2)[C@H]1O | -7.962
51 | Cc1cc(Br)cnc1N(C)CC1CCOC1 (stereo unspecified) | 110.5
52 | Cc1ccc(CN2CCCN(Cc3cscn3)CC2)cc1 | 8.803
53 | CC(=O)Nc1ccc(CN2CCc3[nH]cnc3C2c2nccn2C)cc1 (stereo unspecified) | 16.2
54 | COc1ccccc1CN1CC[C@H]2C[C@@H](C(=O)N3CCCC3)O[C@H]2C1.O=C(O)C(F)(F)F | 2.639
55 | CCCN1CCC(CC(=O)N(C)CC(=O)c2ccc(O)cc2)CC1 | -25.77
56 | CCc1cc(NCc2cccnc2N2CCCCC2)n2ncnc2n1 | -26.62
57 | Cn1cccc1C(=O)OCCNC(=O)c1ccccc1 | -6.195
58 | COC(C(=O)NC1CCN(S(C)(=O)=O)CC1)c1ccccc1 (stereo unspecified) | 12.34
59 | CS(=O)(=O)N1CCC(NC(=O)COc2ccc(Br)cc2Cl)CC1 | 124.9
60 | CC(C)(C)c1nnc(CN2CCN(CC(O)c3ccccc3)CC2)o1 (stereo unspecified) | -4.717
61 | Cc1cncc(C2CCCN(C(=O)c3scnc3C)C2)n1 (stereo unspecified) | -6.162
62 | CN(C)C(=O)COCc1nnc2n1CCN(Cc1ccoc1)C2.O=C(O)C(F)(F)F | -2.89
63 | COc1cccc(OCC2CCCN(C(=O)c3cnc(C)nc3O)C2)c1 (stereo unspecified) | -22.18
64 | Cc1cncc(CN2CC[C@@](O)(CNC(=O)c3c[nH]cn3)[C@H](O)C2)c1 | 108.4
65 | O=C(C1CCCN(C2CCOCC2)C1)N1CCc2ncccc2C1 (stereo unspecified) | 101.2
66 | Cc1nn(C)c(C)c1C1CCCN1Cc1cn2ccsc2n1 (stereo unspecified) | 7.69

Row | Structure (SMILES) | Percent Effect [%]
67 | CNC(=O)C1(N2CCC[C@H]2C(=O)NC2CCOCC2)CCOCC1.Cl | -3.696
68 | CC(C)(C)c1coc([C@@H]2COCCN2Cc2c[nH]c3ccccc23)n1 | -5.354
69 | Cc1nccn1-c1cc(CNC(=O)N2CCSCC2)ccn1 | -3.633
70 | COC(=O)c1ccc(CN2CCC(c3n[nH]c(C)n3)CC2)s1 | 96.4
71 | COCC1CC2(CCN(S(=O)(=O)C3CC3)CC2)CN1c1ncccn1.O=C(O)C(F)(F)F (stereo unspecified) | -3.839
72 | COc1ccc(C(=O)N(C)Cc2cc(C)on2)c(OC)c1 | -3.822
73 | O=C(c1ccccn1)N1CCC(Nc2cccnn2)CC1 | 18.78
74 | O=C(NCCOCC1CC1)Nc1ccc(F)cc1 | -7.278
75 | Cc1[nH]ncc1C(=O)N1CCCC(n2cncn2)C1 (stereo unspecified) | -1.83
76 | CC(C)(C)CN1Cc2cc3c(cc2NCCC1=O)OCO3 | 93.04
77 | Cc1ccc(OC2(C(=O)O)CCN(C/C=C/c3ccco3)CC2)cc1 | -1.713
78 | COCCC(=O)N1CCCCC1c1ccc(F)cc1 (stereo unspecified) | -2.369
79 | COc1ccc(CCn2cnnc2[S+](C)[O-])cc1 (stereo unspecified) | -1.402
80 | Cc1nc2cc(=O)[nH]n2c(C)c1CC(=O)Nc1cnn(C)c1 | -2.134
81 | O=C(c1ccc(N2CCCCCC2)nn1)N1CCc2ccccc21 | 130.8
82 | O=C(NCCNc1ccc(C(F)(F)F)cn1)c1ccc(F)cc1Cl | 145.5
83 | COC(=O)c1ccc(Cn2nc(C)cc2C)c(F)c1 | -8.514
84 | CS(=O)(=O)N1CC[C@]2(C[C@H](Oc3ccccn3)CO2)C1.O=C(O)C(F)(F)F | 1.633
85 | CN(C)C(=O)c1cccc(CN2CCOC(Cn3cncn3)C2)c1 (stereo unspecified) | 102.1
86 | CN1CCN(Cc2cnc3n2CCN(C(=O)c2cnccn2)C3)CC1 | -7.558
87 | Cc1nc(NC2CCN(C(=O)C3CC3)CC2)c2cnn(C)c2n1 | 200.9
88 | O=C([C@H]1C[C@H]2OCC[C@H]2N(C(=O)C2CCOCC2)C1)N1CCCCO1 | -4.541

Row | Structure (SMILES) | Percent Effect [%]
89 | CC(=O)c1cccc(OCCCC(=O)N(C)Cc2cscn2)c1 | 4.484
90 | CCOCCN1CCN(Cc2cccc(C(=O)N(C)C)c2)CC1 | -1.534
91 | CSc1ncccc1C(=O)N1C[C@H]2CC[C@@H]1CN(C(C)=O)C2 | 3.365
92 | CNC(=O)c1ccc(C2CN(C(=O)c3c[nH]nc3C)CCO2)nc1 (stereo unspecified) | 101.4
93 | O=C(CCn1ccccc1=O)Nc1ccc(I)cc1 | -0.04239
94 | O=C(c1ccc(C(F)(F)F)cc1)C1CCCN(C(=O)Cn2cnnn2)C1 (stereo unspecified) | -1.796
95 | CCCc1nnc(NCCc2noc(C3CC3)n2)o1 | 133.3
96 | CC(=O)N1CCCCC1c1ncnn1-c1ccc2nc(C)sc2c1 (stereo unspecified) | 1.056
97 | CC(C)c1n[nH]c(C2CN(C(=O)CCn3ccccc3=O)CCO2)n1 (stereo unspecified) | 2.958
98 | COc1c(F)ccc(C(=O)N2CC[C@H](CO)[C@@H](O)C2)c1F | 0.1381
99 | CCOc1cc(CNC(=O)NC2CC=CC2)ccc1OC(F)F | -3.557
100 | CSc1ccc(C(=O)N2C[C@H]3CC[C@@H]2CN(Cc2cccnc2)C3)cc1 | 37.83
101 | Cc1nnc2n1CCN(C(C(=O)NC1CC1)c1ccccc1)C2 (stereo unspecified) | -4.736
102 | CCc1cc(NC(=O)C2CCCN(C(=O)c3ccncc3)C2)[nH]n1 (stereo unspecified) | 100.1
103 | O=C1CCCCCN1CCC(=O)N1CCCC(c2ccn[nH]2)C1 (stereo unspecified) | 2.164
104 | CCn1cnnc1CNC(=O)NC(c1ccc(OC)cc1)C1CC1 (stereo unspecified) | -3.354
105 | O=C(CCC1CCN(Cc2ncc[nH]2)CC1)Nc1ccccc1Cl | 0.1939
106 | CN1CCC(NC(=O)Nc2ccc(Cl)c(F)c2)C1=O (stereo unspecified) | 7.915
